Compounds with a hit are over-represented: about 6.5% of the library has one in this group of screens.
HepG2 viability = kills HepG2 cells in TGF-b inhibitor counter-screen; actives 0.76% (n = 410,000); HepG2 CAGA-GFP viability, ATP luminescence, 18 h; Potency, µM (titrated, usually from 46.1 µM), usual class: cytotoxic
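CellTiter-Glo luminescence gave cytotoxicity after 18 hours at 37 degrees C. The cells were HepG2 CAGA-GFP in 1% FBS DMEM, stimulated with 500 pg/mL TGF-beta after compound addition. %Activity was normalised to no-cell wells (complete cell-killing) and DMSO (no toxicity), and curves were fitted and classified.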
TGFb inhibitor = inhibitors of TGF-b signaling; HepG2 CAGA-GFP TGF-b/SMAD3 reporter, GFP fluorescence, 18 h; TGF-beta stimulated, 500 pg/mL final; Potency, µM (titrated, usually from 46.1 µM), usual class: inhibitors; actives 1.2% (n = 410,000); also: nearly all actives have a fitted effect of over 65% in size
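Using HEPG2 CAGA-GFP reporter cells at 1000 cells/well, we pinned test compounds, stimulated with recombinant TGF-beta (500 pg/mL final) and measured total well GFP after 18 h.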
IL-1B inflam inh = blocks inflammasome-driven IL-1 beta release | THP-1 LPS/ATP IL-1B secretion, AlphaLISA, 16 h; stronger effect = lower value | activity change, % at 57.5 µM | actives 4.7% (n = 360,000) | AID 743279; in the data active = activity change below about -50%; inconclusive = mostly about -30% to -49%
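Secreted IL-1B measured by AlphaLISA bead assay after 16 h compound exposure of THP-1 cells; compounds (final up to 57.5 uM) added 1 h before LPS (250 ng/mL) and ATP (1.25 mM) stimulation; lower signal means less secretion.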
Giardia killer = Giardia lamblia killing; Giardia lamblia trophozoite viability; activity change, % at 7.66 µM, hits read low; actives 0.15% (n = 340,000); in the data active = activity change below about -80%; inconclusive = between about -30% and that limit;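 also: parasites exposed to compound for two days anaerobically before the ATP read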
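Media and compound were dispensed first, then trophozoites at 100 cells/well; plates sat 48 hrs at 37 deg C without oxygen before ATP luminescence reagent was added and read after 15-30 min at room temperature.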
HT1080 IDH1KD tx = kills HT-1080 cells with IDH1 knockdown; HT-1080 IDH1 knockdown viability, ATP luminescence, 48 h; Potency, µM (top dose mostly 46.1 µM), usual class: cytotoxic; actives 2% (n = 360,000)
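Assay cells: HT-1080 with IDH1 knockdown, 750 per well, RPMI/5% FBS. Exposure: 48 h at 37 °C following 2 h pre-incubation. Read: CellTiter-Glo luminescence; fitted concentration-response, curve class assigned.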
HT1080-NT tox = kills 2HG-producing HT-1080-NT fibrosarcoma cells | HT-1080-NT fibrosarcoma viability, CellTiter-Glo ATP luminescence, 48 h | Potency, µM (titrated, usually from 46.1 µM), hits mostly cytotoxic | actives 1.6% (n = 360,000);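 also: NT is the 2HG producing partner of a matched IDH1 knockdown line; nearly all actives have a fitted effect of over 55% in size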
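750 cells/well, RPMI + 5% FBS; 2 h settle, compound pin-transfer, 48 h at 37 degrees C. CellTiter-Glo 10 min RT, luminescence. Normalized to DMSO and media-only wells.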
A number is an active result; 0 = inactive; ? = inconclusive; - = no result shown. Unless noted, calls follow the shape of the dose curve; as a rule, active = well fitted curve in the direction sought with a large enough effect; inconclusive = small, poorly fitted or top-dose-only effect, or another doubt; inactive = no such curve, though single readings can be large; an effect the other way counts as inactive or inconclusive.

SMILES	HepG2 viability	TGFb inhibitor	IL-1B inflam inh	Giardia killer	HT1080 IDH1KD tx	HT1080-NT tox
O=C(Nc1ccn(CCCNCc2ccc3c(c2)OCO3)c(=O)n1)OCc1ccccc1	0	0	0	0	0	0
COc1ccc(-c2cc(=O)n(-c3nc4ccccc4[nH]3)[nH]2)cc1	0	0	0	0	?	22µM
O=C(COc1ccc(/C=N/NC(=O)c2cc3ccccc3o2)cc1Cl)Nc1ccccc1	0	2µM	-98.0	?	?	?
CCOc1ccc(CCNc2ncnc3onc(C)c23)cc1OCC	0	0	-	-	-	-
O=[N+]([O-])c1ccc(NN=Cc2ccc(O)cc2O)nc1	0	0	0	0	3.3µM	?
C/C(=N/NC(=O)CNC(=O)C(c1ccccc1)c1ccccc1)c1ccco1	0	0	0	0	0	0
COc1ccccc1OCC(=O)NCCCN1CCOCC1	0	0	0	0	0	0
CC(=O)c1ccc(NC(=O)CSc2nc(-c3ccccc3C)nc3c2c(=O)n(C)c(=O)n3C)cc1	0	0	-	-	-	-
COc1ccc(CCN2C(=O)c3[nH]nc(-c4ccccc4O)c3C2c2cccc(Cl)c2)cc1 (stereo unspecified)	0	?	0	0	12µM	23µM
O=C(NC(C(=O)N/N=C/c1ccncc1)c1n[nH]c(=O)c2ccccc12)c1ccccc1 (stereo unspecified)	0	0	0	0	0	0
CC(C)NC(=O)c1ccccc1-c1ccccc1	0	0	0	0	0	0
Cc1ccc(C(=O)NCCN2C3=NC[C@@H](Cc4ccccc4)N3C[C@H]2Cc2ccc(O)cc2)cc1Br	11µM	16µM	0	0	0	0
CC(C)(C)c1ccc(-c2noc(CCC(=O)NCc3ccco3)n2)cc1	0	0	-57	0	?	?
COc1cc(NC(=O)CSc2ccccc2)c(C(=O)O)cc1OC	0	0	0	0	0	0
c1ccc(-c2ccccc2OCCCCn2ccnc2)cc1	0	0	-58	0	0	0
Cc1cc(C)c(NC(=O)CC(=O)c2ccccc2)c(Cl)c1	0	0	0	0	0	0
Cc1oc2ccc(O)c(CN3CCCC3)c2c1C(=O)Nc1ccccc1	0	0	-	-	-	-
Cc1cc(C)cc(OC(=O)CS(=O)c2ccc(C(F)(F)F)cc2[N+](=O)[O-])c1 (stereo unspecified)	0	?	-121.0	0	23.1µM	20.6µM
CCOC(=O)C1=C(CN(CC)Cc2ccccc2)NC(=O)NC1c1ccc(OC(C)C)cc1 (stereo unspecified)	0	14.1µM	-	-	-	-
Cc1cccc(N2CCN(S(=O)(=O)c3ccc4c(c3)C(C)(C)C(=O)N4C)CC2)c1C	0	0	0	0	0	0
O=C(Nc1ccccn1)c1ccc(S(=O)(=O)c2ccc(Cl)cc2)cc1	0	?	?	0	0	0
COc1cccc(C2c3[nH]c4ccccc4c3CCN2C(=O)c2ccccc2F)c1OC (stereo unspecified)	0	?	?	0	?	?
Cc1ccc(S(=O)(=O)N(C)CC(=O)Nc2nc3ccccc3s2)cc1	0	0	0	0	0	0
Cc1cc(C)c2cc(C)c3nnc(SCC(=O)NCc4ccc5c(c4)OCO5)n3c2c1	0	0	-59	0	0	0
Cc1ccccc1N1C(=O)C(Oc2ccc(Cl)cc2)C1CNCCCOC(C)C (stereo unspecified)	0	?	-91	0	16µM	16µM
SMILES	HepG2 viability	TGFb inhibitor	IL-1B inflam inh	Giardia killer	HT1080 IDH1KD tx	HT1080-NT tox
CCCOc1ccc(NC2=CC(=O)CC(C)(C)C2)cc1	0	0	0	0	0	0
Cc1ccc(C(=O)OCn2ncc(Cl)c(Cl)c2=O)cc1	0	?	-99	0	5.2µM	5.8µM
Cc1ccc(CNc2ccc3c(c2)ncn3C)cc1	0	0	0	0	0	0
CCn1ncc(Br)c1C(=O)Nc1cccc(F)c1	0	0	0	0	0	0
CC(Oc1ccccc1Cl)C(=O)Nc1ccc(S(=O)(=O)N2CCN(C)CC2)cc1 (stereo unspecified)	0	0	-55	0	?	?
CC(C)NC(=O)C1(C#N)C=C1c1ccccc1 (stereo unspecified)	-	-	-84	-	?	16µM
CCNC(=S)N(Cc1ccc(OC)cc1)C1CC(=O)N(c2ccc(OCC)cc2)C1=O (stereo unspecified)	0	0	0	0	0	0
CN(C)CCCN(C(=O)c1ccc(S(=O)(=O)N2CCc3ccccc32)cc1)c1nc2ccc(F)cc2s1	0	?	-81	0	?	0
CCOC(=O)c1ccc(N=c2ssnc2Cl)cc1	0	?	-89	0	0	0
Cc1cc(N/N=C/c2ccc(F)cc2)nc(-n2nc(C)cc2C)n1	0	?	0	0	1.84µM	?
CN(C)CCCN(C(=O)c1ccc2c(c1)CCCC2)c1nc2cc3c(cc2s1)OCO3	0	?	-86	0	?	18µM
CCOC(=O)c1c(N)c2cc([N+](=O)[O-])ccc2n1C	0	0	0	0	0	0
COCCN(Cc1cc2cc(C)c(C)cc2nc1Cl)C(=O)Nc1ccccc1	0	0	0	0	0	0
O=C(c1cnc2ccc3ccccc3c2c1)c1cc(F)ccc1O	0	?	0	0	8.2µM	16.4µM
c1csc(CNc2ncnc3ccc(-c4ccc5c(c4)OCO5)cc23)c1	0	?	-	0	-	-
Cc1ccc(-c2nc(C)c(C(=O)O)s2)cc1	0	0	0	0	0	0
CC1CCCCN1CC(O)COCCC12CC3CC(CC(C3)C1)C2 (stereo unspecified)	0	0	-61	0	?	?
COc1ccc(NC(=O)c2ccc(C(=O)c3ccccc3)o2)cc1	0	0	0	0	0	0
CC(C)(C)C(=O)Nc1cc2nn(-c3ccccc3)nc2cc1Cl	0	0	0	-92.9	0	0
Cc1ccc(-n2nc(C)c3c(C)c(CCC(=O)Nc4ccc(CN5CCCC5)cc4)c(C)nc32)cc1	0	?	-86	0	15µM	0
COc1cc(-c2ccc3oc(-c4ccsc4)cc(=O)c3c2)cc(OC)c1OC	0	?	-58	0	?	?
CN1CCN(S(=O)(=O)c2cccc(S(=O)(=O)c3ccc(Cl)cc3)c2)CC1	0	0	0	0	0	0
O=[N+]([O-])c1cc(Cl)c(Cl)c(Cl)c1Cl	0	0	-92.7	0	0	0
Cc1ccc2[nH]c(=O)c(CN(CCCN(C)C)C(=O)Nc3ccc(Cl)cc3)cc2c1	0	0	-54.1	0	0	0
O=C(/C=C/c1ccccc1)Oc1cccc2cccnc12	4µM	4µM	0	0	0	0
Nc1nnc(SCC(=O)Nc2ccc(F)c(Cl)c2)n1-c1ccccc1	0	0	0	0	0	0

Screening results deposited in PubChem by National Center for Advancing Translational Sciences (NCATS).
